Measured values reported in PubChem BioAssay AID614 (Sanford-Burnham Center for Chemical Genomics, 2007).
Screen size: about 21,000 compounds; fewer than 10 were called active. The list is a sample of the results. A number with no mark means an inactive call.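 How the source made its calls: active means inhibition above 50% at the 20 µM single-dose screen; inactive means the rest.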

Target: Alkaline phosphatase, tissue-nonspecific isozyme (Homo sapiens) (UniProt P05186)
Test: blockers of alkaline phosphatase TNAP activity – biochemical, colorimetric, phosphate release readout, primary screen (AID 614)
Conditions: purified TNAP, pNPP, malachite green phosphate absorbance; at 20 µM; hits give high values

Sequence of Alkaline phosphatase, tissue-nonspecific isozyme (Homo sapiens) (P05186 whole entry, looked up): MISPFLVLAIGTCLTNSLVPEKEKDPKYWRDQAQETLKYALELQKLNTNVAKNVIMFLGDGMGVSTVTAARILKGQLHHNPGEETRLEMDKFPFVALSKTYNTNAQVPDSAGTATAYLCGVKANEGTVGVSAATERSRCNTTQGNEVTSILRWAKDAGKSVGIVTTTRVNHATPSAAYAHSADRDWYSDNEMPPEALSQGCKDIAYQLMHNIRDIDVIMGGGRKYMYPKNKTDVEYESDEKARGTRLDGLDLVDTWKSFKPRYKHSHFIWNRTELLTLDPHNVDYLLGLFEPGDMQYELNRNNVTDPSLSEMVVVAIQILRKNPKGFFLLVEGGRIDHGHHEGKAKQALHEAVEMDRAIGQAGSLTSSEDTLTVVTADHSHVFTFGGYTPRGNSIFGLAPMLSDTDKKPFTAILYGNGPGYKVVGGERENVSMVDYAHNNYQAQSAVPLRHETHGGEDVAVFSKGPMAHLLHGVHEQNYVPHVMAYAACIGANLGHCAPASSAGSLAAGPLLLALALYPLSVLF

| SMILES | inhibition |
| --- | --- |
| C=CCNc1nnc(C)c2ccccc12 | 15.4% |
| COCCNC(=O)C(C#N)c1nc2ccccc2nc1N1CCN(Cc2ccc3c(c2)OCO3)CC1 (centres undefined) | 8.2% |
| CC1COC2C(O1)N(S(C)(=O)=O)CCN2S(C)(=O)=O (centres undefined) | 3.4% |
| CCn1cc(C(=O)NCc2ccc(OC)cc2OC)c(=O)c2ccc(C)nc21 | 9.9% |
| Cc1cccc(NC(=O)c2ccccc2NC(=O)C(C)(C)C)n1 | 0.8% |
| Cc1cc(C)cc(NC(=O)N2CCC(NC(=O)c3ccc(F)cc3)CC2)c1 | 7.3% |
| CSc1nsc(SC)c1NC(=O)OC1CCCCC1 | 0% |
| COCc1nc2ccccc2n1Cc1ccccc1Br | 1.7% |
| c1nnc2c3c4c(sc3ncn12)CCC4 | 9.7% |
| Cc1cc(Cl)c(S(=O)(=O)NCc2cccnc2)cc1OCC(N)=O | 5.5% |
| O=C(O)c1ccc(NS(=O)(=O)c2cccc3nsnc23)cc1 | 11.8% |
| Cn1c(=O)[nH]c(=O)c2c1nc(Br)n2CCCCSc1nc2ccccc2o1 | 1.3% |
| CCOC(=O)c1sc(NC(=O)CSc2nnc(-c3ccco3)o2)c(C(=O)OCC)c1C | 7.3% |
| Cc1nc(N2CCCC2C(=O)O)c2oc3ccccc3c2n1 (centres undefined) | 10.7% |
| Cc1nc(NCCN)c(C#N)c2c1COC(C)(C)C2 | 5.7% |
| O=S(=O)(NCc1ccccn1)c1ccc(F)cc1 | 9.6% |
| CCN(CC)C(=O)CSc1nnc(-c2cnccn2)n1-c1ccc(C)cc1 | 2.9% |
| Cc1ccc(S(=O)(=O)Nc2ccccc2CNc2c(C)n(C)n(-c3ccccc3)c2=O)cc1 | 12.4% |
| CCC1CCCCN1C(=O)Nc1cccc(NC(=O)N2CCCCC2CC)c1 (centres undefined) | 6.5% |
| Cc1ccc2nc(-c3ccccc3)cc(C(=O)O)c2c1 | 2.9% |
| COc1ccc(Cl)cc1NC(=O)C1CC(=O)N(c2ccc(F)cc2)C1 (centres undefined) | 4.2% |
| CCOC(=O)Cn1c(SC)nc2sc3c(c2c1=O)CC(C)(C)OC3 | 11.5% |

| SMILES | inhibition |
| --- | --- |
| CCOC(=O)CCc1c(C)c2ccc(OCc3nn[nH]n3)c(C)c2oc1=O | -5.8% |
| Cc1noc(C)c1CSc1nnc2ccc3ccccc3n12 | 12.2% |
| COc1ccc(CCn2c(-c3ccco3)nc3nc4ccccc4nc32)cc1OC | 1.5% |
| Cc1cccc2cc(CN(Cc3ccc4c(c3)OCO4)Cc3nnnn3C3CCCC3)c(=O)[nH]c12 | 15% |
| COc1cc(C(=O)N(Cc2ccc(N(C)C)cc2)C2CCS(=O)(=O)C2)cc(OC)c1OC (centres undefined) | 8% |
| CCOC(=O)CC1=CC(=O)Nc2ccccc2N1 | 2.4% |
| Cc1cc(C)cc(OCc2nnc(SCC(=O)OC3CCCCC3)o2)c1 | -4.5% |
| COC(=O)c1nc(NC(=O)c2ccc(Cl)cc2)n[nH]1 | 1.5% |
| CCC1SC2=NCCN2C1(O)c1ccc(Cl)cc1 (centres undefined) | 3.8% |
| CCSc1nc(=S)n(CC)c(C)c1C(C)=O | 5.7% |
| Cc1ccc2nc(NC3=NCN(CCc4ccccc4)CN3)nc(C)c2c1 | 10.4% |
| O=C(CN(c1ccc2c(c1)OCCO2)S(=O)(=O)c1ccccc1)Nc1ccc2c(c1)OCO2 | 5.3% |
| O=S(=O)(NCC1CCCO1)c1ccc2ccccc2c1 (centres undefined) | 8.8% |
| CCn1c(SCC(=O)Nc2nc3ccc(OC)cc3s2)nnc1-c1ccoc1C | 1.9% |
| CSCC[C@H](NC(=O)NCc1cccs1)C(=O)O | -0.1% |
| COC(=O)c1ccc(CSc2nncn2C)cc1 | 11% |
| COc1cccc(N(CC(=O)Nc2cccc(F)c2)S(C)(=O)=O)c1 | 0.7% |
| CCOP1(=O)C=C(C(C)(C)C)OC1c1ccc(F)cc1 (centres undefined) | -0.2% |
| CCN1CCN(C(=O)c2ccccc2N(C)S(=O)(=O)c2ccc(C)cc2)CC1 | 11.4% |
| Nn1c(SCC(=O)NC(=O)NC2CCCC2)nnc1-c1ccccc1F | 15.5% |
| CCCn1c(SCC(=O)c2ccc3c(c2)OCCO3)nnc1C(C)C | 11.4% |
| O=C(Nc1cccc2c1CCCC2)C1CCN(C(=O)NC2CCCCC2)CC1 | 15.2% |

| SMILES | inhibition |
| --- | --- |
| COc1ccc2c(c1)C(C)=CC(C)(C)N2C(=O)CNCc1ccc2c(c1)OCO2 | 6.2% |
| COc1ccc(NS(=O)(=O)c2ccc(NC(=O)C(C)(C(F)(F)F)C(F)(F)F)cc2)nn1 | 3.4% |
| Cc1ccc(C(=O)CS(C)(=O)=O)cc1 | -1.2% |
| Clc1ccc(CSc2nnc([C@@H]3CCCN3)o2)cc1 | 13% |
| COC(=O)C1C(=O)CC(C)(O)C(C(=O)OC)C1c1ccc2c(c1)OCO2 (centres undefined) | 9.9% |
| CN(C)Cc1c(C#N)c2ccccc2n1C | -22.9% |
| C=CCn1c(CC(=O)Nc2cccc(OC)c2)nnc1SCC(=O)NC1CCCCC1 | -6.2% |
| Cc1cc(Br)ccc1NC(=O)C1CCCO1 (centres undefined) | 0% |
| Cc1ccc(C(=O)CSc2nc3ccccc3c(=O)n2N)o1 | 6% |
| CCCCC(CCC(=O)Nc1ccc(C(=O)OCC)cc1)C(=O)O (centres undefined) | 6% |
| Fc1cnc(N2CCOCC2)nc1NCc1ccccc1 | -0.4% |
| CCOC(=O)CN(C(=O)CN1CCOCC1)c1ccc(Br)cc1 | -1.5% |
| O=C(O)COc1nsnc1N1CCOCC1 | 10.4% |
| O=C1CCC(C(=O)Nc2ccc(OC(F)F)cc2)N1 (centres undefined) | 21.3% |
| Cc1cccc(Cn2c(N3CCN(c4ccccc4)CC3)nc3c2c(=O)n(C)c(=O)n3C)c1 | 8.8% |
| O=C1CC(N2CCN(C(c3ccccc3)c3ccccc3)CC2)C(=O)N1 (centres undefined) | 7.9% |
| COC(=O)c1ccc(N(CC(=O)NC2CCCC2)C(=O)CNC(=O)c2ccco2)cc1 | 0% |
| Cc1ccc(C)c(NC(=O)C2CCCN2C(=O)OC(C)(C)C)c1 (centres undefined) | -3.4% |
| O=C(NCc1ccc(Cl)cc1)c1cc2c(nc3sccn32)s1 | 12.4% |
| CN(C)CCCNc1c2c(c(C#N)c3nc4ccccc4n13)CCC2 | 0% |
